In the supplement of paper PMC11732987, “Enantioselective OTUD7B fragment discovery through chemoproteomics screening and high-throughput optimisation” (Communications Chemistry, 2025):

Experiments:
Experiment in all cases: log2 ratio of Biotin-Ahx-Ub-VS probe labelling (fragment/DMSO); higher = less target engagement (more negative = stronger competition), active = hit call of the paper (q ≤ 0.05, log2 ratio ≤ -1)
Settings in all cases: compound concentration: 200 uM; treatment time: 3 h
[1] = target: USP34 (UniProt Q70CQ2)
In short: (§1)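 Each value is an average log2 ratio of fragment to vehicle, tested by unpaired t-test. The underlying Spectronaut label-free quantities were global-median-normalised, and only proteins with ≥2 unique peptides were included. Triplicate HEK293T lysate samples (495 µg) were exposed to fragment at 200 µM or vehicle for 3 h, then to Biotin-Ahx-Ub-VS at 0.5 µM final for 1 h, before NeutrAvidin enrichment of labelled DUBs, LysC and trypsin digestion, and diaPASEF LC-MS/MS.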

[2] = target: T1, USP36 (UniProt Q9P275)
T1 sequence (whole entry): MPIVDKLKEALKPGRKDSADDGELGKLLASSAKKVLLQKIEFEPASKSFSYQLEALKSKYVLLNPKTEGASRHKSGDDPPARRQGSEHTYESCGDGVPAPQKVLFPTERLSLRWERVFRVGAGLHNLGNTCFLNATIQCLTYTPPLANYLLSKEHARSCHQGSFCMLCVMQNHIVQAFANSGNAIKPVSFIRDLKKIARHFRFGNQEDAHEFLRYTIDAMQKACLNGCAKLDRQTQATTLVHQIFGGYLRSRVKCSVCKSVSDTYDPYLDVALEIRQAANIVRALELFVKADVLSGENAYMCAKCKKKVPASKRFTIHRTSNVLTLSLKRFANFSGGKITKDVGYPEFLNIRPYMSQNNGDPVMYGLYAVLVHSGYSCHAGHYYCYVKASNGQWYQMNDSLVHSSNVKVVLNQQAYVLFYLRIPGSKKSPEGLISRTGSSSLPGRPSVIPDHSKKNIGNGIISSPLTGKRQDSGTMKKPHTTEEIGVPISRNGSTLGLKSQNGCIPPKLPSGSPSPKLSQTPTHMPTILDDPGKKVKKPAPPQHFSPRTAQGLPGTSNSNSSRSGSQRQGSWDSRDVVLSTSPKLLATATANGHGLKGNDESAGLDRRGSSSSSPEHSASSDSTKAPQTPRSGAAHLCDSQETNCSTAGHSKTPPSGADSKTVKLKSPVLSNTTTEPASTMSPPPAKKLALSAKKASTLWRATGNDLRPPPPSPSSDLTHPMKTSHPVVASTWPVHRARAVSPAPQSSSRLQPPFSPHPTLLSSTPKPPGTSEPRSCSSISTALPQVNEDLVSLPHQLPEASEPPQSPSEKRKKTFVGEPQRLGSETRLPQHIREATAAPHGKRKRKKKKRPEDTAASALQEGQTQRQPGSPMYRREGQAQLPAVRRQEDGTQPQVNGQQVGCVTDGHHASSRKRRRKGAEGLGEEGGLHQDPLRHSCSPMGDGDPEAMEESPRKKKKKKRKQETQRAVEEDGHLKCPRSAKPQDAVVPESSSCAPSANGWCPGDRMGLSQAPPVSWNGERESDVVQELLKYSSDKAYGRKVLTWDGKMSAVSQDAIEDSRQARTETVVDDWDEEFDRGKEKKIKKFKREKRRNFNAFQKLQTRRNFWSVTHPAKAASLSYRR
In short: as §1

[3] = target: T2, USP38 (UniProt Q8NB14)
T2 sequence (whole entry): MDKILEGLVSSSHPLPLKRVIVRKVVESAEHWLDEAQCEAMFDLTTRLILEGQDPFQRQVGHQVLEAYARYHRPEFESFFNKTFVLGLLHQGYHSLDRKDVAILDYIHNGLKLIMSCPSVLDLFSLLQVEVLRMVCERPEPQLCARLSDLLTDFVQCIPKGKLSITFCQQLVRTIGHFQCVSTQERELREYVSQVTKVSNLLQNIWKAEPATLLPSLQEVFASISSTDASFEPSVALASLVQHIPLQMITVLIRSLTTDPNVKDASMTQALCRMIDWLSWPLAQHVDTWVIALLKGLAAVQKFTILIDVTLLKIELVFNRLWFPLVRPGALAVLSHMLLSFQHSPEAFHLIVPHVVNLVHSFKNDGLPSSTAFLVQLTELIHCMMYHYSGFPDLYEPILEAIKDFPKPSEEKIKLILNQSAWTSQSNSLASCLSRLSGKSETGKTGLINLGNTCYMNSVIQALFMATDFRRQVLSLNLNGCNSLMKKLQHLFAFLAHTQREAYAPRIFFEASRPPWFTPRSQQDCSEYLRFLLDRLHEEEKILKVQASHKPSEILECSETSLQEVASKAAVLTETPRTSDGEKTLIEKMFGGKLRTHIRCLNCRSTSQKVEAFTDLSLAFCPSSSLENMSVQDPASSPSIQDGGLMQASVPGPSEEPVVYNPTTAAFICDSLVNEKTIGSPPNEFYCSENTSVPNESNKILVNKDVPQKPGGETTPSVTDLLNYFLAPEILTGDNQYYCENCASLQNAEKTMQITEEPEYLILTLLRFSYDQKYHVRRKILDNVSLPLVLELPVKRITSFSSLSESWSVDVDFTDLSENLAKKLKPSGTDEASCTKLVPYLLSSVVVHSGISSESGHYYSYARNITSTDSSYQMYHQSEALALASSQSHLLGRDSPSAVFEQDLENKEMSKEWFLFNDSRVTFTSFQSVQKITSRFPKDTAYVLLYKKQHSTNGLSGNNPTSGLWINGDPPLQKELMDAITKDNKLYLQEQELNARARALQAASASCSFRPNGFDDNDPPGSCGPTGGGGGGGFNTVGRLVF
In short: as §1

[4] = target: T3, USP39 (UniProt Q53GS9)
T3 sequence (whole entry): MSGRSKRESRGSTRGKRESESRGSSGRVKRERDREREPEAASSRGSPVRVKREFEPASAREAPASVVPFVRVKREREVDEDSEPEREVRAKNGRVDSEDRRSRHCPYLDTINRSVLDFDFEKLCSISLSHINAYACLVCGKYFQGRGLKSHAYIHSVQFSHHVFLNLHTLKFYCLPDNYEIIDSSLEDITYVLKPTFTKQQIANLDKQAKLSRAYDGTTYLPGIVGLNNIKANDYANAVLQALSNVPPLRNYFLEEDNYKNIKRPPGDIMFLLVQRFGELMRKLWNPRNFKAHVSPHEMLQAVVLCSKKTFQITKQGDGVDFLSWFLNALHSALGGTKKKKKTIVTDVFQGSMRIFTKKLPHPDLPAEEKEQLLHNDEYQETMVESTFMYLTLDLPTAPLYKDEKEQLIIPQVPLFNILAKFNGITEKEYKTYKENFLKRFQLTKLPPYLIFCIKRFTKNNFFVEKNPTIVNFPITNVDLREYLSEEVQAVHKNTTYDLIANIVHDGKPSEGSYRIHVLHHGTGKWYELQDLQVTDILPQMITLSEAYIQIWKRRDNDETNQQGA
In short: as §1

[5] = target: T4, USP4 (UniProt Q13107)
T4 sequence (whole entry): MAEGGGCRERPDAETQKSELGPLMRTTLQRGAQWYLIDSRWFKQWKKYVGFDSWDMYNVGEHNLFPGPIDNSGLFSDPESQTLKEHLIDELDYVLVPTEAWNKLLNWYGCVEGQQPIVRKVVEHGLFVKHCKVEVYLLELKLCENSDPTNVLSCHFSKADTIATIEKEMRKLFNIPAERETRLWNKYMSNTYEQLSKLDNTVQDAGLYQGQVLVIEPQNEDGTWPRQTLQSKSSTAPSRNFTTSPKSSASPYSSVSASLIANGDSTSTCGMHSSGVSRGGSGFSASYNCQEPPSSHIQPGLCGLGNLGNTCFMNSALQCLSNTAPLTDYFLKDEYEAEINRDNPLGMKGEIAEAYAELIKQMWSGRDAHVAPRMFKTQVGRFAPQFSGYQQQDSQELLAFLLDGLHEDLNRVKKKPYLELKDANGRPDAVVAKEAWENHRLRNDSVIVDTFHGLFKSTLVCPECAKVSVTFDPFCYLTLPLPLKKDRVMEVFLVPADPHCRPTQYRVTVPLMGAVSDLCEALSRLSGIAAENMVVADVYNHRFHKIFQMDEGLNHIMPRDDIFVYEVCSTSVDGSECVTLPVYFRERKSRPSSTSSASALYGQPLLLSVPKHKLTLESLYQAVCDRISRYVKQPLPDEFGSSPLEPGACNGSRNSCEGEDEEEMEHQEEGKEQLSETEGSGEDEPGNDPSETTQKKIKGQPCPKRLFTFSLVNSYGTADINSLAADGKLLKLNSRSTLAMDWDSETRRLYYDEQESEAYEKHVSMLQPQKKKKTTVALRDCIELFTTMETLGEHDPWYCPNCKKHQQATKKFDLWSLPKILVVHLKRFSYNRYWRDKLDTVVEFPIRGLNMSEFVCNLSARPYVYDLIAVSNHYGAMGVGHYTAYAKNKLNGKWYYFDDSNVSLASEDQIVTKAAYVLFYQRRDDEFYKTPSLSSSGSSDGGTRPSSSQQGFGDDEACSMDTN
In short: as §1

Measured: log2 ratio of Biotin-Ahx-Ub-VS probe labelling

Chain of USP34 (Q70CQ2 whole entry, the tested form may be a part): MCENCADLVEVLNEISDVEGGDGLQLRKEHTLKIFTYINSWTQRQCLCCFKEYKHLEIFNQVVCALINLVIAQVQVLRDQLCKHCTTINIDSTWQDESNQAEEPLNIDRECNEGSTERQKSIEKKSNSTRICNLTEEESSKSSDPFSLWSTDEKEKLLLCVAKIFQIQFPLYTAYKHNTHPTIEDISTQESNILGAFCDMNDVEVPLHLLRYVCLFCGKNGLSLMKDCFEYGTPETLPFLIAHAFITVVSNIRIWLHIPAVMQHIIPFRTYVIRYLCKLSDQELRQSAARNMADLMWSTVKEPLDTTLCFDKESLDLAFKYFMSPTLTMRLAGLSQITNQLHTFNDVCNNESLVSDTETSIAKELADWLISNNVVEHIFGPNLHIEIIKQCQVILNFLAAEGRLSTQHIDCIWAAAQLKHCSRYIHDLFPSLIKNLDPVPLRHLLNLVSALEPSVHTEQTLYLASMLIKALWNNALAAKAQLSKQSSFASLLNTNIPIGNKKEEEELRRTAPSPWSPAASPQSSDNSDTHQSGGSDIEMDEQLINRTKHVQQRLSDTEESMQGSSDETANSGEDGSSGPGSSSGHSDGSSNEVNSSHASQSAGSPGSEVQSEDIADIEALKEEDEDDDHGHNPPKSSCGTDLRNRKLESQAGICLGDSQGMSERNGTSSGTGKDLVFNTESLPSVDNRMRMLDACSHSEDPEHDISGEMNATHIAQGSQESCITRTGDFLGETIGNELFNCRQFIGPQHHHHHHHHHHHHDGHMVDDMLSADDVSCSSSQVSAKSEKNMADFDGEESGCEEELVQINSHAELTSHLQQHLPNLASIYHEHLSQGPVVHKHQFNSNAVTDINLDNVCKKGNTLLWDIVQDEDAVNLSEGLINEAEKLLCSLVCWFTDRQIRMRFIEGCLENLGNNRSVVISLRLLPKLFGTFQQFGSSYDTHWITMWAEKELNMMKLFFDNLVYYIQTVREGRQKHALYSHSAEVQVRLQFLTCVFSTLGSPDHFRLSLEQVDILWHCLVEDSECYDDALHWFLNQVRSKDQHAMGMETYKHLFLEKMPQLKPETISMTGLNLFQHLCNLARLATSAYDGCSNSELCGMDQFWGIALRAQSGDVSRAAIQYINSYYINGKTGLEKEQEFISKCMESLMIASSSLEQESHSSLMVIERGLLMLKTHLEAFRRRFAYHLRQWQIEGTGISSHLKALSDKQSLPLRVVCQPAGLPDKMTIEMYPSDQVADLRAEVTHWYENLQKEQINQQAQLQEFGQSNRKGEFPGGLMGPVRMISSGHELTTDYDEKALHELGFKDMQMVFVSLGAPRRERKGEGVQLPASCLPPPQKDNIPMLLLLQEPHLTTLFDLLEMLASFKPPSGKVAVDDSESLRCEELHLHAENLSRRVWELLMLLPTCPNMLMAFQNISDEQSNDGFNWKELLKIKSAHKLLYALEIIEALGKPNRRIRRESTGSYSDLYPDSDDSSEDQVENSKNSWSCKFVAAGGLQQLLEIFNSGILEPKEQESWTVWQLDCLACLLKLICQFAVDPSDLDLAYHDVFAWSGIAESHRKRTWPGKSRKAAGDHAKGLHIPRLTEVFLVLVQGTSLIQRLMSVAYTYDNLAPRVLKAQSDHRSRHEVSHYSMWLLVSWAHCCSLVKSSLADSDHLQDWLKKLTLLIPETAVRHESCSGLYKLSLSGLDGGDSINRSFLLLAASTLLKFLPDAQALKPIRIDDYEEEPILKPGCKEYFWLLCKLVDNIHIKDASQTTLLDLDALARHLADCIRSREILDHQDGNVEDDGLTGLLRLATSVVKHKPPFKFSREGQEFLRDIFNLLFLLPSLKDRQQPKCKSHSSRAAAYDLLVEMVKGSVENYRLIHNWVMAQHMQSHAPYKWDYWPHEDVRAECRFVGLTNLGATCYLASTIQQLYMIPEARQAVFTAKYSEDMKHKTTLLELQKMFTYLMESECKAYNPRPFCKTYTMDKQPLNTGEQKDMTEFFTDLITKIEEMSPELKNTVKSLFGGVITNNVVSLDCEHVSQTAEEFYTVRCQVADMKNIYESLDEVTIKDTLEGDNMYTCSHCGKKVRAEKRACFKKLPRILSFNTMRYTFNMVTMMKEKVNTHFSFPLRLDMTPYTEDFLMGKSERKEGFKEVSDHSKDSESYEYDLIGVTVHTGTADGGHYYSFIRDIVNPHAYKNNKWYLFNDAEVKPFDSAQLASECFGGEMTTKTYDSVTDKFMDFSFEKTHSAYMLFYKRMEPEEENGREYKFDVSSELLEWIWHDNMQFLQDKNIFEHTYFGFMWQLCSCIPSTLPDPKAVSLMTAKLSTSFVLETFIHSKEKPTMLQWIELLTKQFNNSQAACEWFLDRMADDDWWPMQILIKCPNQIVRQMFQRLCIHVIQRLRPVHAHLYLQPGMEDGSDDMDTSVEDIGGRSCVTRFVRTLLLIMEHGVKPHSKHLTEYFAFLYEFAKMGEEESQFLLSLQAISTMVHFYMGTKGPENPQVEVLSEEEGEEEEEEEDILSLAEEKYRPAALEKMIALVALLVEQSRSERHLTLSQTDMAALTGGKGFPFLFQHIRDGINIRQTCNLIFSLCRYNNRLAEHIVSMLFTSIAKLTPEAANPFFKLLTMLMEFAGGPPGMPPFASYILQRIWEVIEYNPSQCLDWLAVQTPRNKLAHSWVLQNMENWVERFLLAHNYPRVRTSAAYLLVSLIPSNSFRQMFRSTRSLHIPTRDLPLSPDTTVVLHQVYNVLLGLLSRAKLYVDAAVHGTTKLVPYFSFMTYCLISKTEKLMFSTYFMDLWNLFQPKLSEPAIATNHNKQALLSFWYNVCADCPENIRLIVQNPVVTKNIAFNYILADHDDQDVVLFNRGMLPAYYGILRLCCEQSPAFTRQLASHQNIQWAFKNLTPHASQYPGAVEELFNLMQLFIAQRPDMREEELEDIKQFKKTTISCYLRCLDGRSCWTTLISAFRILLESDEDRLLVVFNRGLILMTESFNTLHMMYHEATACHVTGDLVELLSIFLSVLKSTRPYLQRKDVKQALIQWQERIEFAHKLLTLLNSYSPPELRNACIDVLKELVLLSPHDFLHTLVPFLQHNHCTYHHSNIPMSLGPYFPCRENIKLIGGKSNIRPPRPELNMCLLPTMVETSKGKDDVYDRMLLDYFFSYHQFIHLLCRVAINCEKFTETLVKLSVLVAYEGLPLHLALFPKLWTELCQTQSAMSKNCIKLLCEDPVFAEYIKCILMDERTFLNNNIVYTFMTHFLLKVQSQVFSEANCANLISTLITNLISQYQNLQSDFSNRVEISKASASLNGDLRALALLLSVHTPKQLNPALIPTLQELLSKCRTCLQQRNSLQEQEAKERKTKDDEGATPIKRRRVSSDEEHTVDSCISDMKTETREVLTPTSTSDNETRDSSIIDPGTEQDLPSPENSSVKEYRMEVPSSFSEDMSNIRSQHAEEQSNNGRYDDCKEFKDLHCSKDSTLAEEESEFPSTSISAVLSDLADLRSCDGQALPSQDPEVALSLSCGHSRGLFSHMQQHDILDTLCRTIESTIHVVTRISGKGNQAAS

Cc1c(C#N)c(NC(=O)CCl)n(Cc2ccco2)c1C
inactive: [1] -0.304 | [2] -0.0578 | [3] -0.297 | [4] -0.162 | [5] -0.372
